In PubChem BioAssay AID454 (Sanford-Burnham Center for Chemical Genomics, 2006):
Among all 10,000 compounds or so, about 25 (0.2%) were called active.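 How the source made its calls: active means compound among top-ranked inhibitors of TNF-induced VCAM-1 adhesion protein staining, with the hit upheld by image or statistical review; inactive means the rest, including hits rejected on review.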 The full list was thinned out, with actives kept by preference.

Assay: inhibitors of TNFa-induced VCAM-1 surface display, cell-based, plate reader, pooled HUVEC, TNFa stimulus (AID 454)
Conditions: HUVEC TNFa-induced VCAM-1 surface immunofluorescence; stronger effect = higher value,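 compound tested at 5 µM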

inhibition, active:
Clc1ccc(C2=Nn3c(nnc3-c3n[nH]c4c3CCC4)SC2)cc1Cl 106%
CC(C)n1c(=NC(=O)c2ccco2)c(C#N)cc2c(=O)n3ccccc3cc21 78.8%
CC1CCCN(S(=O)(=O)c2ccc(C(=O)Nc3nnc(-c4ccccc4Cl)o3)cc2)C1 (configuration not stated) 77.1%
C=CS(=O)(=O)c1ccc(Oc2ccc(S(=O)(=O)C=C)cc2)cc1 100%
Clc1ccc(OCc2nnc(SCCN3CCCCC3)n2Cc2ccco2)cc1 82.9%
CC(Oc1ccc(Cl)cc1Cl)c1nc(-c2ccc(NC(=O)c3cccnc3)cc2)no1 (configuration not stated) 72%
COCC(C)NC(=O)CCS(=O)(=O)c1nc(-c2ccc(OC)cc2)cc(C(F)(F)F)n1 (configuration not stated) 91.4%
Cc1cc(C)nc(SC2=CS(=O)(=O)c3ccccc32)n1 91%
CCc1ccc2[nH]c(=O)c(C(c3nnnn3CC3CCCO3)N3CCCc4ccccc43)cc2c1 (configuration not stated) 93.2%
COc1ccc(-c2nc3c(c(=O)n(C)c(=O)n3C)n2CC2CC(c3ccccc3)=NO2)cc1OC (configuration not stated) 73.1%
Cn1nc(-c2ccc(N3CCCCC3)c(NC(=O)c3ccco3)c2)c2ccccc2c1=O 83.4%
CCOC(=O)c1sc(Nc2nc3c(OC)cccc3s2)nc1C 73.7%
O=C1c2ccccc2C(Nc2ccc3nc(-c4cccnc4)[nH]c3c2)N1Cc1ccco1 (configuration not stated) 79.2%
Oc1ccc(Nc2nc(-c3ccc(O)cc3)cs2)cc1 106%

inhibition, inactive:
O=S(=O)(Nc1ccccn1)c1ccc(Oc2ccccc2)cc1
CCN(CC)C(=O)c1ccc(O)c(OC)c1
CCOc1cc(-c2nc3ccccn3c2NCC2CCCO2)ccc1O (configuration not stated)
O=C(c1ccccc1)c1ccc(N2CCOCC2)c(NC(=O)c2ccco2)c1
S=c1[nH]nc(-c2ccco2)n1-c1cccc2ccccc12
Cc1cccc(NC(=O)c2cc(NC(=O)c3ccco3)ccc2N2CCCCC2)c1
CCc1ccccc1NC(=O)CN(c1cccc(OC)c1)S(C)(=O)=O
O=C(NCCC1=CCCCC1)c1cc2c(s1)CS(=O)(=O)C2
CCOCCn1c(CN2CCC(Cc3ccccc3)CC2)nc2c1c(=O)n(C)c(=O)n2C
COc1ccc(-c2cc(C(=O)NCc3ccc(Cl)cc3)no2)cc1OC
COc1cccc(OCCn2ccnc2)c1
CCOC(=O)c1ccc(NC(=O)CSCc2ccco2)cc1
O=S(=O)(Nn1cnnc1)c1ccccc1Cl
COC(=O)c1[nH]c2cc(OC)ccc2c1NC(=O)CCN1CCCCC1
Cc1nn(-c2ccc(F)cc2)c2c1cc(C#N)c1nc3ccccc3n12
CCOc1ccc(NC(=O)CN2CCN(CC(=O)c3ccc(OCC)cc3)CC2)cc1
O=C(Nc1nc2c(s1)CCc1ccccc1-2)c1cccs1
O=C1CC(N2CCOCC2)C(=O)N1c1ccccc1Cl (configuration not stated)
COc1ccc(-c2cc(C(F)(F)F)nc(SCCC(=O)N3CCOCC3)n2)cc1
Cc1ccc2nc(NC(=O)Cn3cc4c(n3)CCCCC4)sc2c1
CC(=O)Oc1ccc(CCC(C)OC(C)=O)cc1 (configuration not stated)
O=C(c1ccco1)N1CCN(c2cccc(Cl)c2)CC1
Cc1ccc(-n2c(=O)[nH]c3c(C(N)=O)nc(CC(C)C)nc32)cc1
OC1(c2cccc(C(F)(F)F)c2)CCNCC1
CCOC(=O)CSc1nc2cccnc2n1-c1ccc(F)cc1
CCOC(=O)c1ccccc1NC(=O)c1ccc2c(=O)n3c(nc2c1)CCCCC3
Cc1nnc(SCC(=O)N2c3ccccc3CC2C)s1 (configuration not stated)
COc1ccc(N2CCN(c3ncnc4c3cnn4-c3ccc(C)cc3C)CC2)cc1
C=C(Cl)COc1ccc2c(C)cc(=O)oc2c1
Cn1c(=O)c2c(nc(NCCCO)n2CCc2ccccc2)n(C)c1=O
Cc1cc(NC(=O)c2cc(-c3ccco3)on2)n(-c2ccccc2)n1
COc1ccccc1Nc1nc(N)nc(CN2CCN(c3ccccc3F)CC2)n1
CCCc1cc(Nc2cccc(OC)c2)n2ncnc2n1
CCOC(=O)c1cccc(NC(=O)CSc2nc3cccnc3n2C)c1
CC(=O)N1CCN(S(=O)(=O)c2cccc(C(=O)Nc3ccc4c(c3)CCC4)c2)CC1
Cc1cc(C)nc(SCc2nnc(SCc3ccccc3Cl)o2)n1
Cn1c(C(=O)NCCN2CCN(c3ccccc3F)CC2)cc2c(=O)n(C)c3ccccc3c21
Cc1nnc(NC(=O)C2CCCO2)s1 (configuration not stated)
Cc1c(C)c2ccc(OC3CCCCC3=O)cc2oc1=O (configuration not stated)
COc1ccc2nc(CC(C)(C)CC(=O)O)c[n+]([O-])c2c1
O=C(O)c1[nH]c2ccc(Cl)cc2c1CC(=O)N1CCN(C(=O)c2ccco2)CC1
Cc1cc(C)nc(NC(=O)c2ccc(OC(C)C)cc2)n1
Nc1nc(SCc2ccc(Cl)cc2Cl)n[nH]1
Cc1cc(C)nc(NS(=O)(=O)c2ccc(NC(=O)Cn3c(=O)oc4ccccc43)cc2)n1
COc1ccc(Cc2nc(-c3ccc(NC(=O)c4cccnc4)cc3)no2)cc1
CCC(C(=O)NC(C)CCc1ccco1)n1nc(C)n2c(cc3occc32)c1=O (configuration not stated)
CCCCc1c(O)nc(N2CCN(Cc3ccccc3)CC2)[nH]c1=O
CCOC(=O)c1cnc(-n2nc(C)cc2C)nc1N1CC(C)OC(C)C1 (configuration not stated)
Cc1cc(C)n(-c2nc3ccccc3c(=O)n2OCCOc2ccccc2)n1
O=C(O)/C=C/c1ccc(O)c(O)c1
O=C(Nc1sccc1C(=O)NCc1ccco1)c1cccnc1
CCOc1ccccc1N1CCN(c2nc3ccccc3nc2C(C#N)C(=O)OC)CC1 (configuration not stated)
COC(=O)c1[nH]c2ccccc2c1NC(=O)CN1CCC(C(N)=O)(N2CCCCC2)CC1
CCOC(=O)c1sc(NS(=O)(=O)c2ccc(NC(C)=O)cc2)nc1C
Cn1cccc1Cc1nnc(SCC(=O)N2CCOCC2)n1-c1ccc(F)cc1
CCOC(=O)N1CCN(C(=O)COc2cc(=O)n(C)c3ccccc23)CC1
Cc1ccc(SC(C)c2nc(-c3ccccc3)no2)cc1 (configuration not stated)
CC1=C(C(N)=O)C(c2ccc(Cl)cc2Cl)n2ncnc2N1 (configuration not stated)
Cc1nnc(SCC(=O)NCc2ccccc2)s1
CCOC(=O)c1cc2c(=O)n3ccccc3nc2n(CC(C)C)c1=NC(=O)c1ccco1
COC(=O)c1ccc(CSc2nc3c(cnn3-c3ccc(F)cc3)c(=O)[nH]2)o1
CC1CCN(C(=O)CN2C(=O)C(C)(C)Oc3ccc(C(=O)NC4CCCC4)cc32)CC1
COc1ccccc1NC(=O)N1CCN(c2cccc(C(F)(F)F)c2)CC1
COc1ccc(C(=O)Cn2c(N3CCCCC3)nc3c2c(=O)n(C)c(=O)n3C)cc1OC
CSc1ncc(Cl)c(C(=O)Nc2ccc(S(=O)(=O)N3CCOCC3)cc2)n1
COc1cc(CC(=O)Nc2ncc(C)s2)cc(OC)c1OC
Cc1nc(-c2ccccc2)sc1C(N)=O
Cc1cccn2c(=O)c3cc(C#N)c(=NC(=O)c4ccncc4)n(Cc4ccco4)c3nc12
CCc1nnc2c3cnn(-c4ccccc4)c3ncn12
Cc1ccccc1Nc1nc(N)nc(CSCc2c(C)noc2C)n1
Cn1c(-c2ccccc2)cc(=O)c2ccccc21
O=C1c2ccccc2C(Nc2ccc(F)c(Cl)c2)N1Cc1ccco1 (configuration not stated)
CCC(C)NC(=O)CC1Oc2ccc(C)cc2NC1=O (configuration not stated)
CCOC(=O)C(NC(=O)CC)(Nc1ccc(S(=O)(=O)Nc2onc(C)c2C)cc1)C(F)(F)F (configuration not stated)
CCCC1Cc2c(sc3ncnc(N)c23)CO1 (configuration not stated)
CC(C)(C)C1=Nn2c(nnc2-c2n[nH]c3c2CCC3)SC1
Cn1c(=O)[nH]c(=O)c2[nH]c(CN3CCN(C(=O)c4ccco4)CC3)nc21
Cc1ccc(C)c2[nH]c(=O)c(CCNC(=O)c3ccc(S(=O)(=O)N(C)C)cc3)cc12
O=C(NC1CC1)c1cccc(Nc2ccc(-c3ccc4c(c3)OCCO4)nn2)c1
COc1ccc(CCn2c(N)c(C#N)c3nc4ccccc4nc32)cc1OC
Cc1[nH]n(C(N)=S)c(=O)c1C(c1ccccc1)C(C#N)C#N (configuration not stated)
CCC(C)(C(=O)NC1CCCCC1)N(Cc1ccco1)C(=O)c1cnccn1 (configuration not stated)
Cc1cc(O)c(C2(C(F)(F)F)NCCNC2=O)cc1C (configuration not stated)
O=C(CCSc1nccn1Cc1ccccc1)N1CCOCC1
CCOC(=O)c1nn(-c2sc(C(=O)OC)c(C)c2C(=O)OC)cc1O
COc1cccc(Cn2c(Oc3ccccc3)nc3c2c(=O)n(C)c(=O)n3C)c1
O=C(Cn1nc(-c2ccc(Cl)cc2)ccc1=O)NCCCN1CCN(Cc2ccccc2)CC1
O=C(Nc1ccc(-c2noc(-c3cccs3)n2)cc1)c1cccnc1
Clc1cccc(-c2nnc3sc(-c4ccccc4)nn23)c1
Cc1ccc(-c2nc3cnccn3c2Nc2ccc3c(c2)OCO3)o1
O=S1(=O)C=C(Sc2nnc(-c3ccccc3)o2)c2ccccc21
COCCCNC(=O)CCn1c(=O)c2ccccc2n(CC(=O)Nc2ccc(C)cc2C)c1=O
CCOc1ccccc1NC(=O)CCN1CCN(S(=O)(=O)c2ccc(Br)cc2)CC1
